Records with an inconclusive call do not appear. Active and inactive are the calls of the source. Calls follow the shape of the dose curve; as a rule, active = well fitted cell-killing curve with a large enough effect; inconclusive = small, poorly fitted or top-dose-only effect, or effect the other way; inactive = no such curve, though single readings can be large or run the other way.

We go through 16 compounds from PubChem BioAssay (NCATS).

The nature of test [1]: Quantitative High-Throughput drug screen in 47 multiple myeloma cell lines against the NCATS MIPE library collection: XG6_PLB cell viability assay (AID 1919865). Also: nearly all actives have a fitted effect of over 40% in size. Put shortly:
(§1)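 qHTS format: cells plated (500/well), pin-dosed with MIPE 4.0 compounds, kept 48 h at 37 °C. Readout was CellTiter-Glo luminescence, median RLU.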

Test [2] in a line: Quantitative High-Throughput drug screen in 47 multiple myeloma cell lines against the NCATS MIPE library collection: XG1_PLB cell viability assay (AID 1919866). Also: nearly all actives have a fitted effect of over 35% in size. Put shortly:
as §1

Test [3] can be described thus: Quantitative High-Throughput drug screen in 47 multiple myeloma cell lines against the NCATS MIPE library collection: VP6_DJ cell viability assay (AID 1919867). Also: nearly all actives have a fitted effect of over 40% in size. Put shortly:
as §1

Test [4] in a line: Quantitative High-Throughput drug screen in 47 multiple myeloma cell lines against the NCATS MIPE library collection: PCM6_Riken cell viability assay (AID 1919870). Also: nearly all actives have a fitted effect of over 30% in size. Put shortly:
as §1

Test [5] can be described thus: Quantitative High-Throughput drug screen in 47 multiple myeloma cell lines against the NCATS MIPE library collection: KMS11_JCRBsus cell viability assay (AID 1919873). Also: nearly all actives have a fitted effect of over 50% in size. Put shortly:
as §1

A short description of test [6]: Quantitative High-Throughput drug screen in 47 multiple myeloma cell lines against the NCATS MIPE library collection: PE2_PLB cell viability assay (AID 1919869). Also: nearly all actives have a fitted effect of over 35% in size. Put shortly: as §1
A short description of test [7]: Quantitative High-Throughput drug screen in 47 multiple myeloma cell lines against the NCATS MIPE library collection: RPMI8226_ATCC cell viability assay (AID 1919871). Also: nearly all actives have a fitted effect of over 30% in size. Put shortly: as §1
Test [8] is described as follows: Quantitative High-Throughput drug screen in 47 multiple myeloma cell lines against the NCATS MIPE library collection: UTMC2_PLB cell viability assay (AID 1919868). Also: nearly all actives have a fitted effect of over 55% in size. To be noted: CellTiter-Glo ATP luminescence, 48 h; viability (% of DMSO control): at 45.8 µM (top of the series). Put shortly:
as §1
For orientation: Cellular ATP, detected with luciferase, serves as a proxy for viable cell number.

Test [9] in a line: Quantitative High-Throughput drug screen in 47 multiple myeloma cell lines against the NCATS MIPE library collection: OPM2_DSMZ cell viability assay (AID 1919872). Also: nearly all actives have a fitted effect of over 30% in size. Put shortly:
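Relative luminescence from CellTiter-Glo served as the viability signal, referenced to DMSO-treated (100%) and cell-free medium (0%) controls. Treatment lasted 48 hours at 37C with 500 cells per well.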
Potency is read from the fitted curve at half-maximal effect.

In the case of `CC(C)n1cnc2c(NCCc3ccc(O)cc3)nc(-c3csc4ccccc34)nc21`, the Potency in test [1] is 3720 nM (active); in test [2], 3720 nM (active); in [3], 8330 nM (active); in [4], 10500 nM (active); in test [5] it was 18700 nM (active).

Regarding `COc1cc(N2CCC(C(N)=O)CC2)ccc1Nc1nc(N)c(Cl)c(Nc2ccccc2S(=O)(=O)C(C)C)n1`, the Potency was 93.5 nM (active) in test [1]; 93.5 nM (active) in test [2]; 418 nM (active) in test [3]; 418 nM (active) in test [6]; 833 nM (active) in test [4].

`c1cc(N[C@@H]2CCNC2)nc(-c2cnc3ccc(-c4cn[nH]c4)cn23)c1`: the Potency in [1] was 2640 nM (active); in test [2], 5260 nM (active); in test [3], 14800 nM (active); in [6], 2350 nM (active); in test [4] it was 5900 nM (active). For the same compound, the Potency entry in test [7] was “inactive”.

For the compound `CN(C)c1ccc(C(=O)NCCCCCCC(=O)NO)cc1`, the Potency in test [1] was 1870 nM (active); in test [2], 1180 nM (active); in [3], 148 nM (active); in [8] it was 332 nM (active); in test [6] it was 2350 nM (active); in [4] it was 662 nM (active). In addition, the Potency in test [5] is 743 nM (active).

For `C=CC[C@@H]1C=C(C)C[C@H](C)C[C@H](OC)[C@H]2O[C@@](O)(C(=O)C(=O)N3CCCC[C@H]3C(=O)O[C@H](C(C)=C[C@@H]3CC[C@H](O)[C@H](OC)C3)[C@@H](C)[C@@H](O)CC1=O)[C@@H](C)C[C@@H]2OC`, the Potency is 1480 nM (active) in test [1]; 2350 nM (active) in test [2]; 833 nM (active) in test [3]; 2960 nM (active) in test [8]; 2640 nM (active) in test [6]; 935 nM (active) in test [4]. Further, in [5], the Potency is 833 nM (active).

Take `O=C(C=Cc1ccc(CN(CCO)CCc2c[nH]c3ccccc23)cc1)NO`: the Potency in [1] was 235 nM (active); in test [2], 166 nM (active); in test [3], 59 nM (active); in [6], 166 nM (active); in [4], 132 nM (active); in test [7], 235 nM (active). Also, the figures for the Potency in test [9] and in [5] were 209 nM (active) and 52.6 nM (active), respectively.

Regarding `CC(=O)O[C@@]12CO[C@H]1C[C@H](O)[C@@]1(C)C(=O)[C@H](O)C3=C(C)[C@@H](OC(=O)C(O)[C@@H](NC(=O)OC(C)(C)C)c4ccccc4)C[C@@](O)([C@@H](OC(=O)c4ccccc4)[C@@H]21)C3(C)C` (some centres not stated), the Potency result in [1], in test [2], in test [3], in test [8], in test [6] and in test [4] was “inactive” throughout. For the same compound, the Potency result in [9] and in [5] was “inactive” throughout.

As to `CN1C(C(=O)Nc2ccccn2)=C(O)c2sc(Cl)cc2S1(=O)=O`, the Potency in test [1] is 2090 nM (active); in test [2], 1660 nM (active); in [3] it was 3320 nM (active); in test [8], 4690 nM (active); in test [6] it was 3720 nM (active); in test [4], 2640 nM (active). For the same compound, in [9], the Potency entry is “inactive”.

Turning to `C[C@H]1O[C@H](O[C@H]2[C@H](O)[C@@H](O)[C@@H](O[C@H]3[C@H](O)[C@@H](O)C(O)O[C@H]3CO)O[C@H]2CO)[C@H](O)[C@@H](O)[C@H]1N[C@H]1C=C(CO)[C@@H](O)[C@H](O)[C@@H]1O` (some centres not stated), the Potency entry in test [1], in [2], in test [3], in test [8], in [6] and in [4] was “inactive” each time. For the same compound, the Potency entry in test [9] and in test [5] was “inactive” each time.

Take `CC(=O)NC(CS)C(=O)O` (configuration not stated): the Potency entry in test [1], in test [2], in [3], in test [6], in test [4] and in test [7] was “inactive” throughout.

As to `C=CC1=C(C(=O)O)N2C(=O)[C@@H](NC(=O)C(=NO)c3csc(N)n3)[C@H]2SC1`, the Potency entry in test [1], in [2], in test [6], in test [7] and in test [9] was “inactive” in each case. Also, in [4], the Potency is 11800 nM (active).

With `CCc1nc(-c2cccc(C)c2)c(-c2ccnc(NC(=O)c3ccccc3)c2)s1`, the Potency in [1] is 20900 nM (active); in test [6] it was 13200 nM (active); in test [9], 18700 nM (active); in [5], 20900 nM (active).

For `C[C@H](CCC(=O)O)[C@H]1CC[C@H]2[C@@H]3[C@H](O)C[C@@H]4C[C@H](O)CC[C@]4(C)[C@@H]3CC[C@]12C`, the Potency entry in test [1], in test [2], in test [6], in test [4], in test [7] and in test [5] was “inactive” throughout.

With `O=C(Nc1nnc(-c2ccco2)o1)c1cc(-c2ccccc2)nc2ccccc12`, the Potency in [2] was 13200 nM (active); in test [3], 14800 nM (active); in test [8], 14800 nM (active); in [6], 18700 nM (active); in test [4], 18700 nM (active). Moreover, the Potency result in test [9] was “inactive”.

As to `CN1[C@H]2CC(OC(=O)[C@@H](CO)c3ccccc3)C[C@H]1[C@H]1O[C@H]12` (some centres not stated), the Potency entry in [1], in [2], in [6], in test [4], in test [7] and in test [9] was “inactive” in each case. In [5], the Potency result is “inactive”.

Regarding `Cc1cn([C@@H]2O[C@H](CO)[C@@H](O)[C@H]2F)c(=O)[nH]c1=O`, the Potency result in test [2], in test [8], in test [6], in test [9] and in test [5] was “inactive” in each case. Further, the Potency in test [3] is 14800 nM (active).
